From PubChem BioAssay
A selection: hits, their analogues and other compounds. The true share with any hit is near 1.8%.
ABCB6 inh 2: ABCB6 transporter inhibitors, primary screen, K562-ABCB6 cells, flow cytometry, MLPCN library | hit rate 0.19% among 360,000 | K562-ABCB6 porphyrin accumulation, 1 h; active compounds read low | fluorescence ratio to DMSO, % at 10 µM | ATP-binding cassette sub-family B member 6 (Homo sapiens), Q9NP58;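 active = fluorescence ratio to DMSO below 75%, the collection mean minus 3 SD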;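 note: signal is porphyrin accumulated inside mitochondria; 100% equals median channel fluorescence of DMSO control wells; lower ratio means ABCB6 inhibition with less porphyrin fluorescence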
Target sequence (Q9NP58 whole entry, looked up): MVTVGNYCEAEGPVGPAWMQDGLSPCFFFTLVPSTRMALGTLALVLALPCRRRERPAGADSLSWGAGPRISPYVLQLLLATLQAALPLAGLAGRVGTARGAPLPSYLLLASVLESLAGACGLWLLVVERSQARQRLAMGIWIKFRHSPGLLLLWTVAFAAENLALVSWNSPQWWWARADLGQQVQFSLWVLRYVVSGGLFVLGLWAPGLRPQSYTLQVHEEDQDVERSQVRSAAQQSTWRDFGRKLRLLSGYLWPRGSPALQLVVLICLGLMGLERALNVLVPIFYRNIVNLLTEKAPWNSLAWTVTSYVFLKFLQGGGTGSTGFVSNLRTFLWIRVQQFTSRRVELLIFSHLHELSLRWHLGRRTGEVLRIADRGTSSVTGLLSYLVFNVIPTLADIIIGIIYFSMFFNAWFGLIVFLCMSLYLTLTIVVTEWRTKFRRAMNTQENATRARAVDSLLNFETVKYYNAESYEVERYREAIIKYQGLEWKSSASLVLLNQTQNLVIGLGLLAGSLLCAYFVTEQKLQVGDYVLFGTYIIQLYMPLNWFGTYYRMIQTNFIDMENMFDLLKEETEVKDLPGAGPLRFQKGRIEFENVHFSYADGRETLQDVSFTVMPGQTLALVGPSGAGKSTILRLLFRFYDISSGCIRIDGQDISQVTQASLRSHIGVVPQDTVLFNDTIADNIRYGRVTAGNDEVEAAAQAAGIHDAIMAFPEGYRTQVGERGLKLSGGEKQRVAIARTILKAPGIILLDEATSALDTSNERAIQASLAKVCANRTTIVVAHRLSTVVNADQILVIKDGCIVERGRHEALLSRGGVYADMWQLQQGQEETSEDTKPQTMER
Exocytosis inh: LAMP-1 surface exposure blockers, TALL-104 cells – cell-based, flow cytometry, MLPCN library, primary screen. TALL-104 LAMP-1 surface exposure; cells stimulated with thapsigargin and PMA. inhibition, % at 10 µM. hit rate 0.66% among 360,000. AID 651702, 2012;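 active = inhibition above about 55%, limit read from the data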
Myeloid diff 2: induction of myeloid progenitor differentiation, primary screen, cell-based, flow cytometry, MLPCN library | calls only at 10 µM | hit rate 1% among 360,000 | ER-HoxA9 myeloid progenitors, lysozyme-GFP differentiation;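 active = normalized GFP-positive differentiation at or above the plate's own cutoff, the solvent-only control mean plus 3 SD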;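 note: cells exposed to compound for four days before flow analysis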
Myeloid diff CP1: inducers of myeloid progenitor differentiation, confirmation, cell-based, GFP/Mac1 flow cytometry, cherry pick 01; ER-HoxA9 myeloid progenitors, GFP/Mac1 double-positive flow; shares compounds with Myeloid diff 2; calls only; hit rate 2% among 2,300;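 active = share of green or green-and-red cells above 9 and 9% in run 1 or 4 and 3% in run 2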
GFP autofluor: compound fluorescence in myeloid differentiation counter-screen; fluorescence response, % (test concentration not listed); AID 651707; ER-HoxA9 myeloid progenitors, no estrogen, GFP autofluorescence flow cytometry; vehicle wells 0%, positive control 100%; shares compounds with Myeloid diff 2; hit rate 7.4% among 2,300;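 active = over 5% cells positive for green fluorescent reporter, or over 2% positive for both it and APC stain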;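 note: range taken on the double positive population between DMSO and positive control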
Numbers without * were called inactive; i = inactive; ? = inconclusive; . = no result given; + = active, no number.

SMILES	ABCB6 inh 2	Exocytosis inh	Myeloid diff 2	Myeloid diff CP1	GFP autofluor
CC(C)CC(c1nnnn1C1CCCC1)N1CCN(C(=O)c2ccco2)CC1 (stereo unspecified)	91	0	+	i	0
CCCCC#Cc1cncc(C(=O)N/N=C/c2ccccc2)c1	100	-7	i	.	.
CCCNC(=O)c1ccccc1NC(=O)c1ccccc1N(C)S(C)(=O)=O	100	0	i	.	.
CC(C)n1c(O)c(N=NC(=O)C2COc3ccccc3O2)c2ccccc21 (stereo unspecified)	106	4	i	.	.
N#Cc1ccccc1OCc1cccc(S(=O)(=O)N2CCOCC2)c1	92	3	i	.	.
Clc1ccccc1Nc1nc(-c2cccnc2)cs1	98	-2	i	.	.
CC1(C)C(=O)Nc2ccccc2N1C(=O)COc1ccc(C#N)cc1	101	1	i	.	.
Nn1cnnc1SC1CCCCC1NS(=O)(=O)c1ccccc1 (stereo unspecified)	101	-2	+	i	1
COc1ccc(CCNC(=O)c2nn(C)cc2Cl)cc1	102	5	+	i	0
COc1ccc(C(=O)OCCN2C(=O)c3ccccc3C2=O)cc1	95	2	i	.	.
COc1ccccc1OCc1nnc(SCC(=O)N2CCCC2)o1	96	-13	i	.	.
CC(C)Nc1ncnc2[nH]ncc12	101	14	i	.	.
CCc1ccc(-c2nc(CS(=O)CC(=O)NCCCN3CCC(C)CC3)c(C)o2)cc1 (stereo unspecified)	102	45	i	.	.
O=C(C[C@H]1C/C=C\C[C@H](NC(=O)OCC2c3ccccc3-c3ccccc32)C(=O)O[C@H](c2ccccc2)CNC1=O)N[C@H](CO)Cc1ccccc1	87	14	i	.	.
Clc1cccc2c1Sc1ccccc1CC2N1CCNCC1 (stereo unspecified)	118	?	i	.	.
COC(=O)C1=C(C)N(c2ccc(S(N)(=O)=O)cc2)C(=O)C1	109	1	i	.	.
OC1c2cc(Cl)cc(Cl)c2N=C2CCCN21 (stereo unspecified)	90	22	i	.	.
Oc1ccc(Br)cc1C=Nc1ccc(Cl)cc1	98	4	i	.	.
O=C(CSc1ncnc2nc[nH]c12)c1ccc2ccccc2c1	100	-6	+	i	0
Cc1ccc(S(=O)(=O)NNC(=O)c2ccc3ccccc3n2)cc1	97	-7	i	.	.
C[C@@H]1CN([C@H](C)CO)C(=O)CCCn2nncc2CO[C@@H]1CN(C)S(=O)(=O)c1ccc2ccccc2c1	93	-2	i	.	.
Cn1nnnc1Sc1ccc([N+](=O)[O-])cc1Cl	96	-1	i	i	0
O=c1[nH]cc(-c2ccc(Br)cc2)n1Cc1ccccc1	89	-11	i	i	0
Cc1[nH]c2ccccc2c1-c1nc2ccccc2[nH]1	92	-3	+	i	0
CCCC(c1nnnn1C(C)(C)C)N1CCN(C(=O)c2ccco2)CC1 (stereo unspecified)	102	-2	+	i	0
SMILES	ABCB6 inh 2	Exocytosis inh	Myeloid diff 2	Myeloid diff CP1	GFP autofluor
O=C(CN1C(=O)NC2(CCCC2)C1=O)NCc1ccc(Cl)cc1	98	-2	i	.	.
CC(NC(=O)CSc1nc(=O)cc(N)n1-c1ccccc1)c1ccccc1 (stereo unspecified)	100	3	i	.	.
O=C(COC(=O)CNS(=O)(=O)c1cccc(Br)c1)NC(=O)Nc1ccc2c(c1)OCCO2	97	-6	i	.	.
Cc1nn(-c2ccccc2)c2sc(C(=O)NNC(=O)COc3ccccc3)cc12	98	1	+	i	0
COc1ccc(CC(=O)NNC(=O)c2ccc(SCc3cc(F)ccc3F)c([N+](=O)[O-])c2)cc1	108	-3	i	i	0
CCCn1nnc(NC(=O)c2cccc(Cl)c2)n1	98	-2	i	.	.
O=C1C=C(c2cccc(CO)c2)C[C@@H](c2ccc(Cl)cc2)C1	96	-1	i	.	.
CCCCc1ccc(NC(=O)CSc2nc(=O)n(CCN(C)C)c3c2CCC3)cc1	96	53	i	.	.
O=C(N/N=C/c1ccc([N+](=O)[O-])s1)C(O)c1ccccc1 (stereo unspecified)	104	8	i	.	.
COCc1ccc(C(=O)N(C)C2CCCN(Cc3ccccc3F)C2)o1 (stereo unspecified)	107	-1	i	.	.
O=C(Cn1ccnc1[N+](=O)[O-])NCCO	96	-2	i	.	.
C[C@@H]1CN(C(=O)c2nc3ccc(Cl)cn3c2CN(C)CCc2cnn(C)c2)C[C@H](C)O1	100	-1	i	.	.
COc1ccccc1NC(=O)N(C)C[C@@H]1OCc2cnnn2CCCC(=O)N([C@H](C)CO)C[C@H]1C	103	-2	i	.	.
CCOC(=O)[C@]12CCC=C1N(Cc1ccccc1)C(=O)[C@H](CC(=O)NCc1ccc(OC)c(OC)c1)C2	99	-4	i	.	.
COc1ccc(-c2csc(NC(=O)C3CC(=O)N(Cc4ccco4)C3)n2)cc1 (stereo unspecified)	100	-7	i	.	.
Cn1c(C(=O)NC2CCCCC2)cc2sccc21	100	-4	i	.	.
COc1ccc2nc3cccc(OC)c3nc2c1	95	0	i	.	.
O=C1c2ccccc2C(c2nnnn2Cc2ccccc2)N1CCc1c[nH]c2ccccc12 (stereo unspecified)	92	0	i	.	.
COc1ccc(OC)c(CN2CCN(C(=O)c3ccc(NS(=O)(=O)c4cccc([N+](=O)[O-])c4)cc3)CC2)c1	93	-3	i	.	.
CCOc1ccc(S(=O)(=O)N2CCOCC2)cc1NC(=O)CN1C(=O)NC(CC)(c2ccccc2)C1=O (stereo unspecified)	92	1	i	.	.
COc1ccc(Cl)cc1C(=O)NCC(c1ccco1)N1CCCC1 (stereo unspecified)	99	-1	i	.	.
OCC1C2c3ccccc3C(c3ccccc32)C1CO (stereo unspecified)	93	8	i	.	.
COc1ccc(NC(=O)CN2CCCCC2)cc1S(=O)(=O)N1CCCCC1	97	1	i	.	.
C[C@H](CO)N1C[C@H](C)[C@@H](CN(C)C(=O)NC2CCCCC2)Oc2ccc(NS(=O)(=O)c3cccs3)cc2C1=O	97	-2	i	.	.
Cc1nc(-n2[nH]c3c(c2=O)CCCC3)[nH]c(=O)c1Cc1ccccc1	100	-2	i	i	0
COc1ccc(S(=O)(=O)Nc2cccc(-c3ccc4nncn4n3)c2)cc1	97	-2	i	i	0
CCOC(=O)c1cccc(C2=CC(=O)C[C@H](c3ccc(OC)c(OC)c3)C2)c1	93	-3	i	.	.
